Sampled rows, rich in hits. Any-hit rate of the full collection: about 6.7%.
C diff HTS = inhibitors of Clostridium difficile growth. AID 1259249. growth activity, negative = inhibition, % at 16 µg/mL (by protocol). Clostridium difficile clinical isolate growth, OD600, 24 h; stronger effect = lower value. hit rate 0.25% among 86,000;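 active = mean growth activity at or below -80% and every replicate also at or below -80%; inconclusive = mean at or below -80% but some replicate above -80%; inactive = mean growth activity above -80%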
Pf Dd2 inh = inhibitors of Plasmodium falciparum Dd2 growth; P. falciparum Dd2 growth, SYBR Green, 72 h; stronger effect = lower value; activity change, % at 10 µM; hit rate 2.3% among 94,000; AID 1159554; in the data active = activity change below about -80%; inconclusive = no clear call, values can overlap the other calls
T cruzi growth-1 = blocks T. cruzi growth in NIH3T3 culture | inhibition, % at 8.34 µM | hit rate 5.9% among 77,000 | T. cruzi beta-gal in NIH3T3, GalScreen luminescence, 90 h;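 active = mean inhibition above about 93%, with at least 55% of replicates each passing it, limit read from the data, passing the limit was not always enough; inconclusive = only one of those two conditions holds; inactive = neither condition holds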
T cruzi growth-2 = Trypanosoma cruzi proliferation inhibition; shares compounds with T cruzi growth-1; T. cruzi beta-gal in NIH3T3, GalScreen luminescence, 90 h; inhibition, % at 8.35 µM; hit rate 72% among 5,600; AID 651739;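 active = mean replicate inhibition above about 95% and at least 55% of replicates individually reaching it, limit read from the data; inconclusive = only one of the two criteria is met; inactive = neither criterion is met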
T cruzi growth-3 = blocks T. cruzi growth in NIH3T3 host cells | inhibition, % at 2.09 µM | T. cruzi beta-gal in NIH3T3, GalScreen luminescence, 90 h | hit rate 21% among 5,600 | shares compounds with T cruzi growth-1;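 active = mean inhibition above about 95%, with at least 55% of replicates also reaching it, limit read from the data; inconclusive = meets just one of the two conditions; inactive = meets neither condition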
NIH3T3 tox = kills mouse NIH/3T3 fibroblasts; cytotoxicity (signal decrease), % at 8.35 µM; hit rate 14% among 5,600; NIH/3T3 viability, CellTiter-Glo ATP luminescence, 90 h; shares compounds with T cruzi growth-1; AID 651742;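 active = mean signal decrease across replicates above about 35% based on untreated-well scatter, with enough replicates individually passing, limit read from the data; inconclusive = no rule stated though some were filed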
NIH3T3 tox 2 = cytotoxicity in mouse NIH/3T3 fibroblasts; shares compounds with T cruzi growth-1; NIH/3T3 viability, CellTiter-Glo ATP luminescence, 90 h; inhibition, % at 24.9 µM; hit rate 56% among 5,600;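 active = mean loss of cell viability signal at or above a set limit, and enough replicates individually reaching it; inconclusive = meets only the mean limit or only the replicate share; inactive = meets neither condition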
A number is an active result; i = inactive; ? = inconclusive; nt = no result given.

SMILES | C diff HTS | Pf Dd2 inh | T cruzi growth-1 | T cruzi growth-2 | T cruzi growth-3 | NIH3T3 tox | NIH3T3 tox 2
Cc1ccc(-c2ccc3c(c2)O[C@H](CN(C)C(=O)NC(C)C)[C@@H](C)CN([C@H](C)CO)S3(=O)=O)cc1 | i | i | i | nt | nt | nt | nt
C[C@@H]1CN([C@@H](C)CO)S(=O)(=O)c2ccc(C3=CCCCC3)cc2O[C@@H]1CN(C)C(=O)c1ccc(F)cc1 | i | i | 113.9 | 106.8 | i | i | 98.2
O=C(C[C@H]1C[C@H]2c3cc(NS(=O)(=O)c4ccc(F)cc4)ccc3O[C@H]2[C@H](CO)O1)NCc1ccccc1 | nt | i | i | nt | nt | nt | nt
C[C@H]1CCCCO[C@@H](CN(C)S(=O)(=O)c2ccc(Cl)cc2)[C@@H](C)CN([C@@H](C)CO)C(=O)c2cc(N(C)C)ccc2O1 | i | nt | i | nt | nt | nt | nt
C[C@@H]1CN([C@@H](C)CO)S(=O)(=O)c2ccc(-c3ccc(F)cc3)cc2O[C@H]1CN(C)C(=O)C1CCCCC1 | i | i | 105.3 | 100.9 | i | 51.5 | 46.8
OC[C@H]1[C@@H](c2ccc(/C=C/c3ccccc3)cc2)[C@@H]2CN(Cc3cncnc3)CCCCN12 | i | i | 102.3 | 106.5 | i | i | 104.6
C[C@@H]1CN([C@@H](C)CO)S(=O)(=O)c2ccc(-c3ccc(C#N)cc3)cc2O[C@@H]1CN(C)Cc1cccc(F)c1 | i | i | nt | nt | nt | nt | nt
C[C@H](CO)N1C[C@H](C)[C@H](CN(C)S(=O)(=O)c2ccc(Cl)cc2)Oc2ccc(NS(=O)(=O)c3ccc(F)cc3)cc2C1=O | i | i | ? | 98 | i | 40 | ?
CO[C@H]1CN(C)C(=O)c2ccc(NC(=O)c3ccc(-c4ccccc4)cc3)cc2OC[C@H](C)NC[C@@H]1C | i | i | nt | nt | nt | nt | nt
COc1ccc(S(=O)(=O)N[C@@H]2CC[C@@H](CC(=O)NCCc3ccccc3)O[C@H]2CO)cc1 | i | i | nt | nt | nt | nt | nt
CCCNC(=O)Nc1ccc2c(c1)OC[C@H](C)N(CC1CCCC1)C[C@@H](C)[C@@H](OC)CN(C)C2=O | i | i | i | nt | nt | nt | nt
C[C@H]1CN([C@@H](C)CO)C(=O)c2cc(C#Cc3cccnc3)cnc2O[C@H]1CN(C)C(=O)CN(C)C | i | i | nt | nt | nt | nt | nt
C[C@@H]1CCCCO[C@H](CN(C)S(=O)(=O)c2ccc(Cl)cc2)[C@H](C)CN([C@H](C)CO)C(=O)c2cc(NC(=O)C3CCCCC3)ccc2O1 | i | -84 | 110 | 101 | 108 | i | i
CN1c2ccc(-c3ccc(F)cc3)cc2[C@H]2[C@H](CCN2C(=O)Cc2ccccn2)[C@H]1CO | i | i | i | nt | nt | nt | nt
C[C@@H]1CN([C@H](C)CO)C(=O)Cc2cc(NC(=O)Nc3ccc(C(F)(F)F)cc3)ccc2O[C@@H]1CN(C)C(=O)Nc1ccc2c(c1)OCO2 | i | i | nt | nt | nt | nt | nt
Cc1ccc(-c2ccc3c(c2)O[C@@H](CN(C)C(=O)C2CCCCC2)[C@@H](C)CN([C@H](C)CO)S3(=O)=O)cc1 | nt | i | 123.2 | 99.2 | i | i | 106.1
COc1ccc(NC(=O)N[C@H]2CC[C@@H](CCn3cc(-c4ccccn4)nn3)O[C@H]2CO)cc1 | nt | i | i | nt | nt | nt | nt
CCCNC(=O)N1C[C@H](C)[C@H](OC)CN(C)C(=O)c2ccc(NS(=O)(=O)CC(F)(F)F)cc2OC[C@H]1C | nt | i | i | nt | nt | nt | nt
CO[C@@H](CN(C)C(=O)Nc1ccc(C(F)(F)F)cc1)[C@H](C)CN(Cc1ccccc1Cl)[C@@H](C)CO | nt | i | i | nt | nt | nt | nt
C[C@@H]1CN([C@@H](C)CO)C(=O)c2cccc(NC(=O)C3CCOCC3)c2O[C@H]1CN(C)Cc1ccc(C(=O)Nc2ccccc2N)cc1 | i | i | 107 | 105 | i | i | i
Cc1ccccc1S(=O)(=O)N1[C@H](C#N)[C@H](c2ccc(C#CC3CCCCC3)cc2)[C@@H]1CO | i | i | i | nt | nt | nt | nt
Cc1ccc(S(=O)(=O)Nc2ccc3c(c2)C(=O)N([C@H](C)CO)C[C@H](C)[C@@H](CN(C)C(=O)Nc2cccc4ccccc24)OCCCC[C@H](C)O3)cc1 | i | i | 99.4 | 110.3 | 104.8 | i | i
C[C@@H]1CN([C@@H](C)CO)C(=O)Cc2cc(NC(=O)Nc3ccc(C(F)(F)F)cc3)ccc2O[C@@H]1CN(C)C(=O)Nc1ccccc1 | i | i | i | nt | nt | nt | nt
C[C@@H]1CN([C@@H](C)CO)C(=O)c2cc(NC(=O)c3ccccc3)ccc2O[C@@H](C)CCCCO[C@@H]1CN(C)Cc1ccccc1 | i | i | i | nt | nt | nt | nt
CN1C(=O)c2cc(NC(=O)c3ccc(F)c(F)c3)ccc2OC[C@@H]2O[C@@H](CC(=O)N[C@H]3CCN(Cc4ccccc4)C3)CC[C@H]21 | i | nt | 99 | ? | i | i | i
SMILES | C diff HTS | Pf Dd2 inh | T cruzi growth-1 | T cruzi growth-2 | T cruzi growth-3 | NIH3T3 tox | NIH3T3 tox 2
C[C@@H]1CN([C@H](C)CO)C(=O)Cc2cc(NC(=O)Nc3ccccc3)ccc2O[C@H]1CN(C)CC1CC1 | i | i | i | nt | nt | nt | nt
CO[C@@H]1CN(C)C(=O)c2ccc(NC(=O)c3ccccc3)cc2OC[C@H](C)NC[C@@H]1C | nt | i | nt | nt | nt | nt | nt
COc1ccc(CN(C)C[C@@H]2OCCCC[C@@H](C)Oc3ccc(NC(=O)Nc4ccc(C(F)(F)F)cc4)cc3C(=O)N([C@H](C)CO)C[C@@H]2C)cc1 | i | i | ? | 97.2 | 108.1 | i | 29.0
CCNC(=O)C[C@@H]1CC[C@@H]2[C@H](COc3ccc(NC(=O)Cc4ccccc4)cc3C(=O)N2C)O1 | i | i | i | nt | nt | nt | nt
C[C@H](O)C#Cc1cnc2c(c1)C(=O)N([C@@H](C)CO)C[C@@H](C)[C@@H](CN(C)CC1CCOCC1)O2 | i | i | nt | nt | nt | nt | nt
C[C@@H]1CCCCO[C@@H](CN(C)C(=O)Nc2ccccc2)[C@@H](C)CN([C@H](C)CO)C(=O)c2cc(NS(=O)(=O)c3ccc(F)cc3)ccc2O1 | i | i | i | nt | nt | nt | nt
C[C@@H]1CN([C@@H](C)CO)C(=O)c2cccc(NC(=O)C3CC3)c2O[C@H]1CN(C)Cc1ccc(C(=O)Nc2ccccc2N)cc1 | i | i | 99 | 106 | i | i | i
CN1C(=O)c2cc(NC(=O)c3cscn3)ccc2OC[C@H]2O[C@H](CC(=O)N3CCCCC3)CC[C@@H]21 | i | i | i | nt | nt | nt | nt
N#C[C@@H]1[C@H](c2ccc(-c3ccccc3F)cc2)[C@@H](CO)N1C(=O)C1CC1 | i | i | i | nt | nt | nt | nt
